About 83,000 compounds went through this panel and 20% of them were active in at least one assay; those are over-represented in the sample as a whole.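 Single-concentration screen, 48 h exposure, 96-well plates. Endpoint: percent growth. Below 10 = active.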 Values without a mark were called inactive. Activity calls are given as the source filed them.

Among the test systems are NCI-H23 lung; NCI-H226 lung; NCI-H322M lung; HOP-62 NSCLC; NCI-H460 lung; HOP-92 NSCLC; NCI-H522 lung; A549/ATCC NSCLC; 786-0 renal; COLO 205 colon.
Common to all, as to test: NCI-60 one-dose screen, 48 h (100 = growth as untreated, 0 = no growth, -100 = all killed)
What all share (settings): 10 µM unless noted

For the compound `CCCSc1nc(NCCc2c[nH]c3ccccc23)c(C#N)c(-c2ccccc2)n1`, the growth with NCI-H23 lung is 89.4%; with NCI-H226 lung, 65.4%; with NCI-H322M lung it was 93.5%; in the assay with HOP-62 NSCLC it was 65.4%; in the assay with NCI-H460 lung it was 25%; with HOP-92 NSCLC it was 78.9%. Besides, the growth in the assay with NCI-H522 lung was 57.9%; in the assay with A549/ATCC NSCLC it was 73.5%; in the assay on 786-0 renal it was 74.7%; in the assay with COLO 205 colon, 62.8%.

As to `Cc1ccc(-n2c(-c3cc4ccccc4nc3Cl)noc2=O)cc1`, the growth with NCI-H23 lung is 87.7%; with NCI-H226 lung it was 77.7%; with NCI-H322M lung, 92.5%; in the assay with HOP-62 NSCLC, 65.1%; in the assay on NCI-H460 lung it was 90.6%; with HOP-92 NSCLC, 70.6%. The growth was 62.7% in the assay on NCI-H522 lung, 85.7% in the assay on A549/ATCC NSCLC, 91.3% with 786-0 renal and 103% with COLO 205 colon.

`O=C(NNc1nc2cc(F)ccc2n2c(CN3CCCCC3)ccc12)c1cnccn1`: the growth in the assay on NCI-H23 lung is -21.3% (active); in the assay with NCI-H226 lung it was -24.6% (active); with NCI-H322M lung it was -7.19% (active); in the assay with HOP-62 NSCLC, -59.2% (active); in the assay on NCI-H460 lung, -11.7% (active); with HOP-92 NSCLC, -24.8% (active). Moreover, the growth is -50.9% (active) in the assay on NCI-H522 lung, -76.8% (active) in the assay with A549/ATCC NSCLC, -98.3% (active) with 786-0 renal and -50.5% (active) in the assay with COLO 205 colon.

For the compound `S=c1c2ccccc2nc2n1CCc1c-2[nH]c2ccccc12`, the growth in the assay with NCI-H23 lung is 62%; in the assay on NCI-H226 lung, 30.8%; in the assay with NCI-H322M lung, 60.6%; in the assay on HOP-62 NSCLC, 38.5%; in the assay on NCI-H460 lung, 71.2%; with HOP-92 NSCLC it was 25.2%. Also, the growth was 56.7% with NCI-H522 lung, 68.2% in the assay with A549/ATCC NSCLC, 46.9% with 786-0 renal and 90.7% in the assay on COLO 205 colon.

For the compound `O=C(/C=C/c1ccc(-c2ccccc2)cc1)c1nc2ccccc2n1Cc1ccc(Br)cc1`, the growth with NCI-H23 lung was 24.7%; in the assay on NCI-H226 lung, 24.3%; with NCI-H322M lung it was 72.4%; with HOP-62 NSCLC, 56.4%; in the assay on NCI-H460 lung, 16.8%; in the assay with HOP-92 NSCLC it was 40.1%. In addition, the growth in the assay with NCI-H522 lung was 71%; with A549/ATCC NSCLC it was 64.7%; with 786-0 renal, 39.3%; with COLO 205 colon, 76.7%.

For the compound `Cc1cc(=O)oc2cc(OCCOc3ccc(/C=C/C(=O)Nc4ccccc4N)cc3)ccc12`, the growth in the assay on NCI-H23 lung is 46.5%; with NCI-H226 lung, 24.8%; in the assay on NCI-H322M lung, 63%; in the assay on HOP-62 NSCLC, 24.1%; in the assay with NCI-H460 lung, 19.5%; with HOP-92 NSCLC it was 31%. For the same compound, the growth with NCI-H522 lung is 3.88% (active); in the assay with A549/ATCC NSCLC it was 30.3%; in the assay with 786-0 renal, 23.4%; in the assay with COLO 205 colon it was -24.8% (active).

Consider `COc1cc2c(c(OC)c1OC)C(=O)CC(c1cccc(NC(=O)c3cccc([N+](=O)[O-])c3)c1)O2` (stereo not given), for which the growth in the assay on NCI-H23 lung was 38.2%; with NCI-H226 lung, 38.4%; with NCI-H322M lung, 63.3%; in the assay with HOP-62 NSCLC, 47.9%; in the assay with NCI-H460 lung, 35.4%; with HOP-92 NSCLC, 17%. In addition, the growth in the assay with NCI-H522 lung was -7.5% (active); in the assay on A549/ATCC NSCLC, 43.8%; in the assay with 786-0 renal, 59.7%; in the assay with COLO 205 colon it was 51.8%.

Take `N/C(=N\N=C\c1ccc([N+](=O)[O-])cc1)c1c(N)nc(=S)[nH]c1-c1ccc(Cl)cc1Cl`: the growth in the assay with NCI-H23 lung is 90.2%; in the assay with NCI-H226 lung, 82.1%; in the assay on NCI-H322M lung it was 100%; in the assay with HOP-62 NSCLC, 57%; in the assay with NCI-H460 lung, 114%; with HOP-92 NSCLC, 2.04% (active). For the same compound, the growth in the assay with NCI-H522 lung is 78.5%; with A549/ATCC NSCLC, 101%; in the assay with 786-0 renal, 54.1%; in the assay on COLO 205 colon it was 115%.

As to `COc1cc2oc(-c3cccc(C(=O)Nc4cccc([N+](=O)[O-])c4)c3)cc(=O)c2c(OC)c1OC`, the growth is 41.1% in the assay with NCI-H23 lung; -18.5% (active) with NCI-H226 lung; 40.2% in the assay on NCI-H322M lung; -13.4% (active) in the assay on HOP-62 NSCLC; 32.3% in the assay on NCI-H460 lung; 6.73% (active) in the assay on HOP-92 NSCLC. Further, the growth is -46% (active) in the assay on NCI-H522 lung, 23% with A549/ATCC NSCLC, -22.9% (active) in the assay on 786-0 renal and 91% with COLO 205 colon.

In the case of `O=C(O)c1ccc(-c2ccc(/C=N/NC(=O)c3[nH]c4ccc(Br)cc4c3-c3ccccc3)s2)cc1`, the growth with NCI-H23 lung is 8.04% (active); in the assay on NCI-H226 lung, 22.8%; in the assay on NCI-H322M lung, 20.4%; in the assay on HOP-62 NSCLC, 28.5%; with NCI-H460 lung, 0.163% (active); in the assay with HOP-92 NSCLC, -4.63% (active). The growth in the assay on NCI-H522 lung is -1.38% (active); with A549/ATCC NSCLC, 23.1%; in the assay with 786-0 renal, 16.5%; in the assay with COLO 205 colon, 23.6%.

For `O=C(/C=C/c1ccc(O)c(O)c1)NC1CCOC1O` (stereo not given), the growth in the assay with NCI-H23 lung was 104%; in the assay with NCI-H226 lung, 120%; with NCI-H322M lung it was 105%; in the assay with HOP-62 NSCLC it was 101%; in the assay with NCI-H460 lung, 116%; in the assay on HOP-92 NSCLC, 91.5%. Besides, the growth was 75.6% with NCI-H522 lung, 99.4% in the assay with A549/ATCC NSCLC, 97.2% in the assay with 786-0 renal and 105% with COLO 205 colon.

In the case of `CC(C)Sc1nc(NCCc2c[nH]c3ccccc23)c(C#N)c(-c2ccccc2)n1`, the growth with NCI-H23 lung was 17.9%; in the assay on NCI-H226 lung it was 33.8%; in the assay with NCI-H322M lung, 85.4%; with HOP-62 NSCLC, 31.9%; in the assay with NCI-H460 lung it was 6.33% (active); in the assay with HOP-92 NSCLC, 4.4% (active). Besides, the growth with NCI-H522 lung is 25.4%; in the assay on A549/ATCC NSCLC, 39.6%; with 786-0 renal, 1.53% (active); in the assay on COLO 205 colon it was 11.9%.

Regarding `C=C1CC[C@@H]2[C@]3(C)COC(c4ccco4)O[C@@H]3CC[C@@]2(C)[C@@H]1C/C=C1/C(=O)OCC1OC(C)=O` (stereo not given in full), the growth was 61.6% in the assay on NCI-H23 lung; 0.912% (active) in the assay with NCI-H226 lung; 79.5% in the assay with NCI-H322M lung; 66.5% in the assay with HOP-62 NSCLC; 37.6% with NCI-H460 lung; 37.9% with HOP-92 NSCLC. Also, the growth is -29.9% (active) in the assay with NCI-H522 lung, 38.7% in the assay on A549/ATCC NSCLC, 3.41% (active) in the assay on 786-0 renal and 48.6% in the assay with COLO 205 colon.

For the compound `CC(/C=C1\SC(=S)N(CCCC(=O)NC(CC(C)C)C(=O)O)C1=O)=C\c1ccccc1` (stereo not given), the growth with NCI-H23 lung is 96.5%; in the assay on NCI-H226 lung, 91.1%; in the assay on NCI-H322M lung, 92.8%; in the assay with HOP-62 NSCLC, 110%; with NCI-H460 lung it was 99.8%; in the assay on HOP-92 NSCLC, 7.81% (active). Also, the growth was 84.2% with NCI-H522 lung, 89.8% in the assay on A549/ATCC NSCLC, 93.4% in the assay with 786-0 renal and 124% in the assay with COLO 205 colon.
